# Source: PubChem (several laboratories)
# Shown are actives, neighbours in structure and some others; about 3.6% of the full set was active somewhere.
# GDH-TPI counter = GDH-TPI coupling enzyme inhibitors, primary screen, artefact control for M. tuberculosis FBA inhibitor project, biochemical, absorbance, full deck | actives 1.2% (n = 360,000) | GDH-TPI coupled enzyme counterscreen, NADH absorbance | inhibition, % at 4.8 µM; in the data active = inhibition above about 30%;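 note: 0% = DMSO wells and 100% = wells lacking the enzyme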
# Mtb bLac sens = beta-lactam sensitization of Mtb H37Rv, H37Rv; actives 0.27% (n = 330,000); M. tuberculosis H37Rv growth with meropenem, percent inhibition; AID 434955, 2010; inhibition, % at 25 µM; call rule not given here;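 note: growth measured after seven days incubation then overnight dye step; 0% = bacteria only wells and 100% = bacteria with antibiotic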
# FBA Mtb inh = Mtb FBA enzyme inhibitors, primary screen, biochemical, fluorescence, strain H37Rv | AID 588726, 2011 | purified M. tuberculosis FBA, fluorescence read-out | inhibition, % at 1 µM | Fructose-bisphosphate aldolase (Mycobacterium tuberculosis (strain ATCC 25618 / H37Rv)), … | actives 2.3% (n = 360,000); in the data active = inhibition above about 27%;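 note: 0% = vehicle and 100% = reference inhibitor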
# Target sequence (P9WQA3 whole entry, looked up): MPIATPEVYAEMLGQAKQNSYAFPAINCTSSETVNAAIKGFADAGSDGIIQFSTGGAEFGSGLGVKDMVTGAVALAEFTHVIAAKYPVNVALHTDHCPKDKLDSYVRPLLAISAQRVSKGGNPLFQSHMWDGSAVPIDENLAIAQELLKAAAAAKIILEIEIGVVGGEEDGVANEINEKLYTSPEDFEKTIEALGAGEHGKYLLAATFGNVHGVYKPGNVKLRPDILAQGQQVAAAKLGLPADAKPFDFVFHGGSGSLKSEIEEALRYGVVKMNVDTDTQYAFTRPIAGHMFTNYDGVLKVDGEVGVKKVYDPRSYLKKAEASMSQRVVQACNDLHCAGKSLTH
# DUSP3 inh = VHR1 phosphatase inhibitors, primary screen, biochemical, absorbance, uHTS; inhibition, % at 13.3 µM; AID 1654, 2009; actives 0.52% (n = 290,000); recombinant VHR phosphatase, pNPP absorbance; Dual specificity protein phosphatase 3 (Homo sapiens), P51452; in the data active = inhibition above about 50%
# Mtb hypoxia rep = PubChem AID 1159583. M. tuberculosis hypoxia-regulated fluorescent reporter, fluorescence. fluorescence inhibition, % (no concentration beside the values). actives 0.1% (n = 300,000); in the data active = fluorescence inhibition mostly above about 23%, no sharp cut-off; inactive = mostly below about 17%
# Numbers without * were called inactive; ? = inconclusive; · = no result shown; + = active, no number.
SMILES,GDH-TPI counter,Mtb bLac sens,FBA Mtb inh,DUSP3 inh,Mtb hypoxia rep
COc1ccc2c(c1)c(C(=O)N/N=C/c1cn(C)c3ccccc13)c(C)n2C,36.6*,7.5,-2.6,34.9,·
OCCC1CC(O)C(O)[C@@]2(OCCc3ccccc32)O1 (stereo partly specified),·,·,·,·,7.2
COCCCNC(=O)COc1ccc2oc3c(c2c1)CCCC3,-11.3,-5.8,0.2,33.9,13.1
Cc1c(O)c(CN2CCCCC2)cc2c3c(c(=O)oc12)CCC3,22.2,-12.5,+,-0.2,-3.2
COc1ccc(-c2cc(C(F)(F)F)c(C#N)c(=O)[nH]2)cc1,24.7,-1.1,+,5.4,11.1
COc1ccc(C2C=CCN(C(=O)c3ccc(C)cc3)C(C)C(=O)N2Cc2ccc(F)cc2)cc1 (stereo unspecified),·,·,·,·,0.6
Cc1cc(NCCCO)n2c(nc3ccccc32)c1C#N,10.1,-9.1,181.3*,0.1,6.3
CCOc1ccccc1C=NNC(=O)CNC(=O)c1ccc(S(=O)(=O)N2CCOCC2)cc1,·,·,·,·,2.3
O=C(N/N=C/c1cc(Br)c(O)c(Br)c1)C1CC1,30.8*,9.9,3.4,-5.4,·
CCOc1ccc(Nc2oc(-c3cccc(Cl)c3)nc2C#N)cc1,9.9,71.6,0.4,31.2,0.7
CCOc1ccc(-n2c(C)cc(/C=N/Nc3nc(C)cc(=O)[nH]3)c2C)cc1,36.2*,56.9,2.8,16.3,·
O=C(O)c1ccc(N/N=C/c2ccc(F)c(F)c2)cc1,58.3*,4.3,0.9,-5.4,·
CC(=NNC(=O)COc1ccc(C(C)(C)C)cc1)c1ccc2c(c1)OCCO2,·,·,·,·,0.6
Cc1cccc(C)c1NC(=O)/C(C#N)=C/c1cccs1,42.2*,62.4,2.9,20.5,·
N#Cc1nc(-c2ccc(F)cc2)oc1N1CCC(C(N)=O)CC1,18.6,5.3,+,-11.0,3.5
CC1(C)CC(NS(=O)(=O)c2cccc3ccccc23)CC(C)(C)N1,-1.4,-3.0,3.0,55.5*,0.5
Nc1nccnc1C(=O)OCC(=O)c1ccc[nH]1,11.7,-6.0,164.9*,·,2.6
N#Cc1nc(-c2ccccc2F)oc1NC1CCCCC1,0.0,2.7,175.2*,29.2,·
COc1cc(C=NNC(=O)c2ccc([N+](=O)[O-])cc2Cl)cc(Br)c1O,·,·,·,·,-0.3
O=C(NC1CCSC1=O)c1ccc(Cl)cc1 (stereo unspecified),2.6,1.8,0.1,51.6*,3.6
CCOC(=O)C1CCCN(C(=O)c2ccc(OCC)cc2)C1 (stereo unspecified),-5.7,5.2,+,27.4,1.6
O=C(CNc1ccccc1)NN=Cc1ccc2c(c1)OCCO2,·,·,·,·,7.3
COc1cc(NC(=O)CCl)ccc(=O)c1,42.5*,·,3.0,·,·
C=CCn1c(SCC(=O)NC2CCS(=O)(=O)C2)nnc1-c1cc2c(s1)CCC(CC)C2 (stereo unspecified),1.1,-5.6,3.2,-3.9,-0.3
Cc1noc(/C=C/N(C)C)c1S(=O)(=O)N1CCCC(C(=O)NC(C)c2ccccc2)C1 (stereo unspecified),37.2*,?,0.4,-0.7,3.1
SMILES,GDH-TPI counter,Mtb bLac sens,FBA Mtb inh,DUSP3 inh,Mtb hypoxia rep
Cc1ccc(NC(=S)/C(=C(\[O-])c2ccc(Cl)s2)[n+]2cccc(CO)c2)cc1C,1.9,-3.9,-6.6,20.4,14.6
CC(=O)NNC(=S)Nc1cc(S(=O)(=O)N(C)C)ccc1C,8.1,3.2,1.7,-2.7,7.4
CC1CC(C)CN(C(=O)c2cc(-c3ccccn3)nc3ccccc23)C1 (stereo unspecified),9.6,0.5,2.0,20.8,3.8
CC(=NNC(=O)OC(C)(C)C)c1ccco1,·,·,·,·,10.6
Cc1cc(N(C)C)c(C#N)c(=O)[nH]1,-8.8,-0.6,1.9,17.5,·
COc1ccc(S(=O)(=O)Cc2ccc(C(=O)NCc3ccco3)o2)cc1,1.0,-6.3,-0.3,27.3,·
CCOC(=O)c1nc(-c2ccccc2)oc1N(C)C,14.8,1.2,131.4*,18.2,·
CCN1C(=O)CSc2ccc(C(=O)NCc3ccccc3)cc21,-1.7,-7.0,3.2,12.5,4.8
